Assay [1] can be described thus: A CellTox Green Cytotoxicity Assay to monitor cytotoxicity in HepG2 cells - 8 hour (AID 1224890). Note: nearly all actives have a fitted effect of over 45% in size. The gist of the method:
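Nonlytic assay: viable cells exclude the dye, so fluorescence scales with cell death. HepG2 at 600 cells/well, compounds added after 5 h, signal read across 40 h.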

Assay [2] can be described thus: qHTS assay to identify small molecule antagonists of the estrogen receptor alpha (ER-alpha) signaling pathway using the BG1 cell line in the presence of 0.1 nM 17-beta-estradiol - cell viability counter screen (AID 1259241). Note: nearly all actives have a fitted effect of over 40% in size. Note: potency is the fitted concentration of half-maximal effect. Put shortly:
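Cells were plated and left 24 hr, compounds in DMSO were pinned in, 17beta-estradiol was added to 0.1 nM final, and after 22 hr CellTiter-Fluor reagent was added for 30 min before fluorescence was read.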

Assay [3] is described as follows: qHTS assay to identify small molecule antagonists of the androgen receptor (AR) signaling pathway using the MDA cell line in the presence of 0.5 nM R1881 - cell viability counter screen (AID 1259242). Note: nearly all actives have a fitted effect of over 45% in size. The gist of the method: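 R1881 at 0.5 nM final stimulated MDA-kb2 cells during 16 hr compound treatment at 37C. Cytotoxicity read: CellTiter-Fluor fluorescence after 30 min.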

For assay [4], the target named is Androgen receptor (Homo sapiens) (UniProt P10275). The assay can be described thus: qHTS assay to identify small molecule antagonists of the androgen receptor (AR) signaling pathway using the MDA cell line in the presence of 0.5 nM R1881 (AID 1259243). Note: nearly all actives have a fitted effect of over 50% in size. Note: potency is the fitted concentration of half-maximal effect. The gist of the method: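 We exposed MDA-kb2 cells to compounds under 0.5 nM R1881 stimulation for 16 hr at 37C and quantified MMTV-driven luciferase by luminescence.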
Chain of Androgen receptor (Homo sapiens) (P10275 whole entry, looked up): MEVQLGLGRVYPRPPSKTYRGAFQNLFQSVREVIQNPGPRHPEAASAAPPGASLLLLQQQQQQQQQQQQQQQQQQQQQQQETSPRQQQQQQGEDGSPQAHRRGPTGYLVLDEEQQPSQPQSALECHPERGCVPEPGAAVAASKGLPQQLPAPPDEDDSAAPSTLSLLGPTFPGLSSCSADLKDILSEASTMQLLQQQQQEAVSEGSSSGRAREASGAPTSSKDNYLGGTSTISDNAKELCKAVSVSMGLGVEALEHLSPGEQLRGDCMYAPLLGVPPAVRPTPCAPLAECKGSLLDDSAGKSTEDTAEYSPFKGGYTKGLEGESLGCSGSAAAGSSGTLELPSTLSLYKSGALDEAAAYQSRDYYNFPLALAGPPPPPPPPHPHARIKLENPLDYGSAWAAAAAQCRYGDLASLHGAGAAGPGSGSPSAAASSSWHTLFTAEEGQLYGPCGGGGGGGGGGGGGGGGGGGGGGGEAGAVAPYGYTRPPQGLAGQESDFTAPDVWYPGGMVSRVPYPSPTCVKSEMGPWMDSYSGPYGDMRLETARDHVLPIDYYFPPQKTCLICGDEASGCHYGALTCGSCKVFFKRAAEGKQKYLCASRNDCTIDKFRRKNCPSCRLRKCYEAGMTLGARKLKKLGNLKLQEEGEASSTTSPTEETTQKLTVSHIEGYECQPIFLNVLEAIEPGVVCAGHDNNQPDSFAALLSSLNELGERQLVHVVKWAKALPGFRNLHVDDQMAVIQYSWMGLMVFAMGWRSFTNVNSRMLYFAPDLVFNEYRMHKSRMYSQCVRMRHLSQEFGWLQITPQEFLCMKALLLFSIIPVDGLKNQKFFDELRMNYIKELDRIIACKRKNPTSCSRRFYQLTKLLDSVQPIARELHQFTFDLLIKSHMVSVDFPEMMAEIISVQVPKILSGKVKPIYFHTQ

Assay [5] addresses Estrogen receptor (Homo sapiens) (UniProt P03372). The assay can be described thus: qHTS assay to identify small molecule antagonists of the estrogen receptor alpha (ER-alpha) signaling pathway using the BG1 cell line in the presence of 0.1 nM 17-beta-estradiol (AID 1259244). Note: nearly all actives have a fitted effect of over 50% in size. Put shortly:
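VM7Luc4E2; 4xERE-luciferase; 0.1 nM E2 final; 22 h co-incubation, 37C; ONE-Glo luminescence after 30 min at room temperature.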

Assay [6] is described as follows: qHTS assay to identify small molecule HDAC inhibitors (AID 1259364). Note: potency is the fitted concentration of half-maximal effect.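 Note: wild-type HCT-116 cells with endogenous class I/II HDAC activity; nearly all actives have a fitted effect of over 45% in size.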 The gist of the method:
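Relative class I and II HDAC activity is taken from the luminogenic signal in HCT-116 cells, with compound exposure 2 hr and reagent development 30 min at room temperature.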

The nature of assay [7]: qHTS assay to identify small molecule agonists of the sonic hedgehog signaling (Shh) pathway - cell viability counter screen (AID 1259366). Note: nearly all actives have a fitted effect of over 50% in size. Note: potency is the fitted concentration of half-maximal effect. The gist of the method:
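Cells are plated at 2,000 per well and left 4hr at 37C, 5% CO2 before compound addition. After 23hr of treatment, CellTiter-Fluor reagent is added for 1hr at 37C and fluorescence is measured.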

The nature of assay [8]: qHTS assay to identify small molecule antagonists of the sonic hedgehog signaling (Shh) pathway - cell viability counter screen (AID 1259367). Note: nearly all actives have a fitted effect of over 55% in size. Note: potency is the fitted concentration of half-maximal effect. Put shortly:
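After a 4 hr settling period, 3T3 Gli1-Luc cells were treated with DMSO-dissolved chemicals and conditioned medium, kept 24 hr at 37C in 5% CO2, and assayed for viability by CellTiter-Fluor fluorescence following 1 hr reagent incubation.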

Assay [9] can be described thus: qHTS assay to identify small molecule phospholipidosis (PLD) inducers (AID 1259344; active = well fitted curve in the direction sought with a large enough effect; an effect the other way counts as inactive or inconclusive). Put shortly:
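HepG2 cells grown on collagen I take up LipidTOX Red while exposed to compound for 24 h; after fixation they are imaged at 20x and pit metrics are extracted.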

The nature of assay [10]: qHTS assay to identify small molecule HDAC inhibitors - cell viability counter screen (AID 1259365). Note: series mostly up to about 92 µM; nearly all actives have a fitted effect of over 50% in size. Put shortly:
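Counter screen in wild-type HCT-116 cells: compounds dissolved in DMSO are pin-transferred onto overnight-plated cells and left 2hr at 37C. ATP-based CellTiter-Glo luminescence then measures viable cells.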

Structures are written as SMILES. Values joined by “and” are separate entries in the source; they are usually repeats but may differ in a detail not shown here. Equal values may be shown once. Records with an inconclusive call do not appear. Active and inactive are the calls of the source. Unless noted, calls come from the whole dose curve; as a rule, active = well fitted curve in the direction sought with a large enough effect in the repeat runs; inconclusive = weak or mixed curves; inactive = no such curve, though single readings can be large; an effect the other way counts as inactive or inconclusive.

Chain of Estrogen receptor (Homo sapiens) (P03372 whole entry, looked up): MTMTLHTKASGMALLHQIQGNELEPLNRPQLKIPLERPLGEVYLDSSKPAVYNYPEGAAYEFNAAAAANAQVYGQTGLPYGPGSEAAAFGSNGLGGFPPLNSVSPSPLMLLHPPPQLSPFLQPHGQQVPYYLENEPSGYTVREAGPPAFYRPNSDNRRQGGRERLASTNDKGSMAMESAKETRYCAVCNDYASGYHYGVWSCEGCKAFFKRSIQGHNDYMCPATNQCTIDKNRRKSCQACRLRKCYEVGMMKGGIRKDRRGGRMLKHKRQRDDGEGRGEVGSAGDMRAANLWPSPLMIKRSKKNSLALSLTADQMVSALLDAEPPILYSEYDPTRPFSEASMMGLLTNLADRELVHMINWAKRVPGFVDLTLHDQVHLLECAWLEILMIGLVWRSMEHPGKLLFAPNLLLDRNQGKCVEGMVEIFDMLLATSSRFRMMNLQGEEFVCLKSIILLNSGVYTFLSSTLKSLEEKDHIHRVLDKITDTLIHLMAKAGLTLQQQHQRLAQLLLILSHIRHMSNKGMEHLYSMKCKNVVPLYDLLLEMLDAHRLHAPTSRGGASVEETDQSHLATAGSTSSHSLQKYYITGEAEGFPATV

With `COCC(C)N` (stereo not given), the Potency result in assay [1], in assay [2], in assay [3], in [4], in assay [5] and in [6] was “inactive” throughout. Further, the Potency result in assay [7] and in assay [8] was “inactive” each time.
With `COC(=O)c1ccc(O)cc1`, the Potency entry in assay [1], in assay [2], in [3], in assay [5], in assay [9] and in [6] was “inactive” each time. For the same compound, the Potency result in [7] and in [8] was “inactive” in each case.
As to `c1ccc2[nH]c(-c3cscn3)nc2c1`, the Potency entry in [1], in [2], in assay [3], in assay [4], in [5] and in assay [9] was “inactive” in each case. The Potency entry in assay [7] and in [8] was “inactive” each time. The Potency in assay [6] is 9.75 µM (active) and 486 nM (active) and 1.19 µM (active). For the same compound, the result in assay [10] was inactive.
With `N[C@@H](Cc1c[nH]c2ccc(O)cc12)C(=O)O`, the Potency entry in assay [1], in assay [2], in [3], in [5], in [9] and in assay [6] was “inactive” throughout. Further, the Potency entry in assay [7] and in assay [8] was “inactive” in each case.
In the case of `C#C[C@]1(O)CC[C@H]2[C@@H]3CCC4=CC(=O)CC[C@@H]4[C@H]3CC[C@@]21CC`, the Potency entry in assay [1], in assay [2], in assay [3], in assay [5], in assay [9] and in [6] was “inactive” throughout. For the same compound, the Potency entry in assay [7] and in assay [8] was “inactive” in each case.
For the compound `CCCCCCCCCCCCCC(=O)OC(C)C`, the Potency result in assay [1], in assay [2], in [3], in assay [4], in assay [5] and in assay [9] was “inactive” each time. The Potency entry in assay [6], in assay [7] and in assay [8] was “inactive” each time.
As to `COc1cc(O)c(C(=O)c2ccccc2)cc1S(=O)(=O)O`, the Potency entry in [1], in assay [2], in assay [3], in [4], in [5] and in assay [9] was “inactive” each time. For the same compound, the Potency entry in assay [6], in assay [7] and in assay [8] was “inactive” throughout. In assay [10], the outcome was inactive.
As for `O=c1c(-c2ccc(O)cc2)coc2cc(O)cc(O)c12`, the Potency entry in [1], in assay [2], in assay [3], in assay [4], in [9] and in assay [7] was “inactive” throughout. Besides, the Potency entry in assay [8] was “inactive”. In addition, the Potency in [6] was 8.49 µM (active) and 6.86 µM (active) and 9.44 µM (active). For the same compound, the outcome in [10] was inactive.
With `Cc1cccc(C)c1O`, the Potency result in assay [1], in [2], in assay [3], in [4], in [5] and in assay [6] was “inactive” each time. Also, the Potency result in assay [7] and in assay [8] was “inactive” in each case.
For the compound `Cc1c(N(C)C)c(=O)n(-c2ccccc2)n1C`, the Potency entry in assay [1], in assay [2], in assay [3], in [5], in assay [9] and in [6] was “inactive” each time. In addition, the Potency result in assay [7] and in assay [8] was “inactive” in each case.
For the compound `Cc1cccc2ccccc12`, the Potency entry in assay [1], in assay [2], in assay [3], in [5], in assay [6] and in assay [7] was “inactive” in each case. The Potency entry in assay [8] was “inactive”. Further, the outcome in assay [10] was inactive.
For `Cc1cccc(Nc2cc(Cl)nc(SCC(=O)O)n2)c1C`, the Potency entry in assay [1], in assay [3], in assay [4], in assay [5], in [9] and in assay [6] was “inactive” throughout. In addition, the Potency entry in [7] and in assay [8] was “inactive” in each case. In addition, the result in assay [10] was inactive.
As to `O=C(O)CN(CC(=O)O)CC(=O)O`, the Potency result in assay [1], in assay [2], in assay [3], in assay [5], in [6] and in assay [7] was “inactive” throughout. The Potency result in assay [8] was “inactive”.
`CCCCOCCOCCSC#N`: the Potency entry in assay [1], in [2], in [3], in [6], in assay [7] and in assay [8] was “inactive” each time. In addition, the outcome in assay [10] was inactive.
As for `C[C@]12CC[C@@H]3c4ccc(O)cc4C[C@@H](CCCCCCCCCS(=O)CCCC(F)(F)C(F)(F)F)[C@H]3[C@@H]1CC[C@@H]2O` (stereo not given in full), the Potency result in assay [1], in assay [3], in assay [6], in [7] and in assay [8] was “inactive” each time. For the same compound, the Potency in assay [4] is 8.41 µM (active). In addition, the result in [10] was inactive.
Consider `O=[N+]([O-])c1ccc(O)cc1`, for which the Potency entry in assay [1], in [5] and in assay [6] was “inactive” throughout. In addition, the Potency in [2] was 56.6 µM (active); in assay [7], 50.4 µM (active) and 54.5 µM (active); in [8], 56.6 µM (active). The outcome in assay [10] was inactive.
On to `CN(C)Cc1cc(CN(C)C)c(O)c(CN(C)C)c1`, for which the Potency result in assay [1], in assay [3], in assay [4], in assay [5], in assay [6] and in [7] was “inactive” each time. For the same compound, the Potency entry in assay [8] is “inactive”. The outcome in assay [10] was inactive.
With `NC(=O)c1ccc([N+](=O)[O-])cc1Cl`, the Potency entry in assay [1], in assay [2], in [3], in assay [9], in [6] and in assay [7] was “inactive” in each case. Besides, the Potency entry in [8] was “inactive”.
In the case of `Nc1ccc(N=Nc2ccccc2)c(N)n1`, the Potency result in assay [1], in [5] and in assay [9] was “inactive” throughout. Further, the Potency in assay [2] is 61.4 µM (active) and 30.6 µM (active); in [6], 13.8 µM (active) and 17.2 µM (active) and 10.6 µM (active); in assay [7], 27.4 µM (active) and 27.3 µM (active); in [8] it was 27.4 µM (active) and 24.3 µM (active).
As for `O=C(O)Cc1cccc2ccccc12`, the Potency entry in assay [1], in [2], in assay [3], in [9], in [6] and in [7] was “inactive” throughout. The Potency result in assay [8] was “inactive”. In assay [10], the result was inactive.
On to `CCOCCO`, for which the Potency result in [1], in assay [2], in assay [3], in assay [6], in assay [7] and in [8] was “inactive” in each case. Further, the compound was classed as inactive in assay [10].
For the compound `COCCOCCOC`, the Potency result in assay [1], in [3], in assay [4], in [5], in [6] and in assay [7] was “inactive” throughout. For the same compound, the Potency entry in [8] is “inactive”.

These data come from PubChem BioAssay (Tox21).
